Source: publication PMC11062922 (Nature Chemical Biology, 2023)

Tested on: CSNK1D
Parameters: species or system human, MV4-11 + K-562 + COLO205 + SK-N-BE2 + OVCAR-8
Conditions: read-out: apparent Kd; compound concentrations:100 nM and 1000 nM (sheet 'Samples'); n = 1

Structure (SMILES) | potency estimated from few doses [µM]
Cl.NCc1ccc(-c2nc(-c3ccc(Cl)c(O)c3)c(-c3ccncc3)[nH]2)cc1 [SB-476429-A] | 1.29
CC(C)N1CCC(n2cnc(-c3ccc(F)cc3)c2-c2ccnc(N)n2)CC1 [SB-223132] | 0.0251
Cc1cccc(-c2nc(Nc3ccncc3)c3sccc3n2)n1 [GW869641X] | 0.185
Cl.ON=C1CCc2cc(-c3nc(C4CCNCC4)[nH]c3-c3ccncc3)ccc21 [SB-614067-R] | 0.436
Cc1ccc2c(-c3ccncc3)c(-c3ccc(F)cc3)nn2c1.Cl [GW461484A] | 0.125

Tested on: CSNK1E
Parameters: species or system human, MV4-11 + K-562 + COLO205 + SK-N-BE2 + OVCAR-8
Conditions: read-out: apparent Kd; compound concentrations:100 nM and 1000 nM (sheet 'Samples'); n = 1

Structure (SMILES) | potency estimated from few doses [µM]
Cl.NCc1ccc(-c2nc(-c3ccc(Cl)c(O)c3)c(-c3ccncc3)[nH]2)cc1 [SB-476429-A] | 1.38
CC(C)N1CCC(n2cnc(-c3ccc(F)cc3)c2-c2ccnc(N)n2)CC1 [SB-223132] | 0.0778
Cc1cccc(-c2nc(Nc3ccncc3)c3sccc3n2)n1 [GW869641X] | 0.418
Cl.ON=C1CCc2cc(-c3nc(C4CCNCC4)[nH]c3-c3ccncc3)ccc21 [SB-614067-R] | 1.19
Cc1ccc2c(-c3ccncc3)c(-c3ccc(F)cc3)nn2c1.Cl [GW461484A] | 0.673

Tested on: CSNK2A1;CSNK2A3
Parameters: species or system human, MV4-11 + K-562 + COLO205 + SK-N-BE2 + OVCAR-8
Conditions: read-out: apparent Kd; compound concentrations:100 nM and 1000 nM (sheet 'Samples'); n = 1

Structure (SMILES) | potency estimated from few doses [µM]
NCCNS(=O)(=O)c1ccc(-c2ccnc3[nH]ccc23)cc1 [GSK977617A] | 0.782
O=C1NC(=O)C(N2CCc3ccccc32)=C1c1ccccc1Cl [SB-373598] | 0.315
Cl.Cl.NCC(C(=O)Nc1cc(Br)c(-c2ccnc3[nH]ccc23)s1)c1ccccc1.NCC(C(=O)Nc1cc(Br)c(-c2ccnc3[nH]ccc23)s1)c1ccccc1 (centres unmarked) [GSK1269851A] | 0.861
CC(C)N1CCC(n2cnc(-c3ccc(F)cc3)c2-c2ccnc(N)n2)CC1 [SB-223132] | 1.07
CNC(=O)c1ccccc1Nc1nc(Nc2ccc(N3CCOCC3)cc2)ncc1Cl.Cl [GSK1576028A] | 0.0593
CN1C[C@@H]2Cn3c(c(C4=C(c5cn(C)c6ccccc56)C(=O)NC4=O)c4ccccc43)C[C@H]2C1.Cl [RO0320234-001] | 0.836
Cc1ccc2c(-c3ccncc3)c(-c3ccc(F)cc3)nn2c1.Cl [GW461484A] | 1.55

Tested on: CSNK2A2
Parameters: species or system human, MV4-11 + K-562 + COLO205 + SK-N-BE2 + OVCAR-8
Conditions: read-out: apparent Kd; compound concentrations:100 nM and 1000 nM (sheet 'Samples'); n = 1

Structure (SMILES) | potency estimated from few doses [µM]
NCCNS(=O)(=O)c1ccc(-c2ccnc3[nH]ccc23)cc1 [GSK977617A] | 0.766
O=C1NC(=O)C(N2CCc3ccccc32)=C1c1ccccc1Cl [SB-373598] | 0.301
Cl.Cl.NCC(C(=O)Nc1cc(Br)c(-c2ccnc3[nH]ccc23)s1)c1ccccc1.NCC(C(=O)Nc1cc(Br)c(-c2ccnc3[nH]ccc23)s1)c1ccccc1 (centres unmarked) [GSK1269851A] | 1.13
CC(C)N1CCC(n2cnc(-c3ccc(F)cc3)c2-c2ccnc(N)n2)CC1 [SB-223132] | 1.4
CNC(=O)c1ccccc1Nc1nc(Nc2ccc(N3CCOCC3)cc2)ncc1Cl.Cl [GSK1576028A] | 0.0244
CN1C[C@@H]2Cn3c(c(C4=C(c5cn(C)c6ccccc56)C(=O)NC4=O)c4ccccc43)C[C@H]2C1.Cl [RO0320234-001] | 0.784
Cc1ccc2c(-c3ccncc3)c(-c3ccc(F)cc3)nn2c1.Cl [GW461484A] | 2.22

Tested on: EPHA1
Parameters: species or system human, MV4-11 + K-562 + COLO205 + SK-N-BE2 + OVCAR-8
Conditions: read-out: apparent Kd; compound concentrations:100 nM and 1000 nM (sheet 'Samples'); n = 1

Structure (SMILES) | potency estimated from few doses [µM]
NCCNS(=O)(=O)c1ccc(-c2ccnc3[nH]ccc23)cc1 [GSK977617A] | 0.723
O=C1NC(=O)C(N2CCc3ccccc32)=C1c1ccccc1Cl [SB-373598] | 0.207
Cl.Cl.NCC(C(=O)Nc1cc(Br)c(-c2ccnc3[nH]ccc23)s1)c1ccccc1.NCC(C(=O)Nc1cc(Br)c(-c2ccnc3[nH]ccc23)s1)c1ccccc1 (centres unmarked) [GSK1269851A] | 0.516
CN1C[C@@H]2Cn3c(c(C4=C(c5cn(C)c6ccccc56)C(=O)NC4=O)c4ccccc43)C[C@H]2C1.Cl [RO0320234-001] | 0.368
Cc1ccc2c(-c3ccncc3)c(-c3ccc(F)cc3)nn2c1.Cl [GW461484A] | 0.643

Tested on: EPHA2
Parameters: species or system human, MV4-11 + K-562 + COLO205 + SK-N-BE2 + OVCAR-8
Conditions: read-out: apparent Kd; compound concentrations:100 nM and 1000 nM (sheet 'Samples'); n = 1

Structure (SMILES) | potency estimated from few doses [µM]
NCCNS(=O)(=O)c1ccc(-c2ccnc3[nH]ccc23)cc1 [GSK977617A] | 0.441
O=C1NC(=O)C(N2CCc3ccccc32)=C1c1ccccc1Cl [SB-373598] | 0.0874
Cl.Cl.NCC(C(=O)Nc1cc(Br)c(-c2ccnc3[nH]ccc23)s1)c1ccccc1.NCC(C(=O)Nc1cc(Br)c(-c2ccnc3[nH]ccc23)s1)c1ccccc1 (centres unmarked) [GSK1269851A] | 0.505
CC(C)N1CCC(n2cnc(-c3ccc(F)cc3)c2-c2ccnc(N)n2)CC1 [SB-223132] | 0.735
CN1C[C@@H]2Cn3c(c(C4=C(c5cn(C)c6ccccc56)C(=O)NC4=O)c4ccccc43)C[C@H]2C1.Cl [RO0320234-001] | 0.0597
Cc1ccc2c(-c3ccncc3)c(-c3ccc(F)cc3)nn2c1.Cl [GW461484A] | 0.754
